SMILES strings stand for the structures. Screen size: about 340,000 compounds; about 3,300 (0.97%) were called active. The sample as a whole holds a higher share of actives than the screen did. A number with no mark means an inactive call.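 Rule for the calls: active = inhibition above the mean over all tested compounds plus 3 SD (cut at about 30% in these data); inactive = the rest.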

By inhibition is commonly meant the drop in the measured response relative to a control, in per cent.

The experiment concerns the target Platelet-activating factor acetylhydrolase 2, cytoplasmic (Homo sapiens) (UniProt Q99487). Put plainly: inhibition of cytoplasmic PAF acetylhydrolase 2 – biochemical, fluorescence polarization, human, primary screen (AID 492956).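 Note: inhibitors block probe labeling of enzyme so polarization drops; 0% = enzyme with DMSO and 100% = wells lacking PAFAH2 protein.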 The conditions noted are these: recombinant PAFAH2, FP-rhodamine activity probe, at 3.39 µM, hits give high values.
For `O=C(COC(=O)c1ccccc1)Nc1ccc(Cl)cc1C(=O)c1ccccc1`, the inhibition was 45% (active).

On to `O=C(CCNS(=O)(=O)c1ccccc1)Nc1ccc(Cl)cc1C(=O)c1ccccc1`, for which the inhibition is -0.4%.

In the case of `CCN1CCN(c2nc3c(c(=O)[nH]2)CCC3)CC1`, the inhibition was 1.82%.

`CCc1nc2ccccc2c(=O)n1-c1cccc(OC)c1`: the inhibition was 0.9%.

Regarding `CC(C)c1ccc(-n2c(O)c(/C=N/N3CCOCC3)c(=O)[nH]c2=S)cc1`, the inhibition is -8.3%.

For the compound `CCN1CCN(c2ccc([N+](=O)[O-])cc2C#N)CC1`, the inhibition is 9.87%.

On to `NCCc1ccc(S(=O)(=O)F)cc1`, for which the inhibition is 86% (active).

On to `N=c1ccccn1Cc1ccccc1`, for which the inhibition was 1.19%.

Regarding `CN1CCN(C(=S)SCC(=O)Nc2ccc(Cl)cc2C(=O)c2ccccc2)CC1`, the inhibition was 5.69%.

With `O=C1NC(=O)N(c2ccc(F)cc2)C(=O)/C1=C/c1ccc2c(c1)CCCN2Cc1ccccc1`, the inhibition is 6.73%.

With `COc1ccc(-n2c(-c3ccccc3)nc3ccccc3c2=O)cc1`, the inhibition was -4.87%.

For the compound `Cc1ccc(S(=O)(=O)N(C)c2ccc(C(=O)NCC3(N(C)C)CCCCC3)cc2)cc1`, the inhibition was -2.88%.

Regarding `COc1ccc(N2C(=O)/C(=C/c3ccco3)C(=O)NC2=S)cc1`, the inhibition is 59.1% (active).

With `Cc1c(C(=O)O)cccc1-n1c(C)cc(/C=C2\C(=O)NC(=O)N(c3ccc4c(c3)OCO4)C2=O)c1C`, the inhibition is 14.2%.

In the case of `COc1ccc(C(=O)C2CCCN(Cc3ccc(C)s3)C2)cc1OC` (stereo not given), the inhibition is 1.55%.

Turning to `CC12CCC(O)CC1CCC1C2CCC2(C)C(C(=O)CC(O)C(F)(F)F)CCC12` (stereo not given), the inhibition is 2.7%.

In the case of `COc1cccc(N2C(=O)NC(=O)/C(=C\c3cn(C)c4ccccc34)C2=O)c1`, the inhibition was 53% (active).

On to `O=C(Cn1c(=O)n(CC2CS2)c2ccccc21)N1CCCCC1` (stereo not given), for which the inhibition was -1.23%.

Consider `C=CCN1C(=O)NC(=O)/C(=C/c2ccc(OCC(=O)Nc3ccc(C)cc3)cc2)C1=O`, for which the inhibition is 5.48%.

`CC(C)CN1CCN(Cc2ccccc2C(F)(F)F)CC1CCO` (stereo not given): the inhibition is 4.28%.

Take `Cc1ccnc(-n2c(C)cc(/C=C3\C(=O)NC(=S)N(C)C3=O)c2C)c1`: the inhibition was -2.99%.

Consider `CC12CCC3C(CCC4CC(=O)CCC43C)C1CC(=NO)C2=O` (stereo not given), for which the inhibition was 5.08%.

Turning to `CCN(CC)C(=O)Oc1ccc(NC(=O)N2CCOCC2)cc1`, the inhibition was 6.33%.

For `CC(Cc1cccs1)NCc1ccc(Cl)cc1` (stereo not given), the inhibition is 4.46%.

Consider `O=C1NC(=O)N(c2ccccc2)C(=O)/C1=C/c1ccc([N+](=O)[O-])s1`, for which the inhibition is 38.4% (active).

Regarding `C[C@]12CCCCC1=CC(=O)C1C2CC[C@@]2(C)C1C[C@@H](F)[C@@H]2O` (stereo not given in full), the inhibition was 2.89%.

`Cc1cccc(N2C(=O)NC(=O)/C(=C\c3cnn(-c4ccccc4)c3)C2=O)c1`: the inhibition is 38.8% (active).

As to `COc1ccc2[nH]c3c(c2c1)CCN[C@H]3C`, the inhibition was -4.46%.

`O=C(N/N=C/c1c(O)n(C2CC2)c(=S)[nH]c1=O)c1ccccc1Cl`: the inhibition was -27.8%.

As for `COc1ccccc1N=C1SCCCN1C`, the inhibition is 5.93%.

The record behind these values is PubChem BioAssay AID492956 (The Scripps Research Institute Molecular Screening Center, 2010).
